Results from PubChem BioAssay (NCATS).
Where “and” joins values, the source holds several entries; their conditions need not be identical. Equal entries are not always repeated. Inconclusive results are not listed. Calls of active or inactive are those of the source. Unless noted, calls come from the whole dose curve; as a rule, active = well fitted curve in the direction sought with a large enough effect; inconclusive = small, poorly fitted or top-dose-only effect, or another doubt; inactive = no such curve, though single readings can be large; an effect the other way counts as inactive or inconclusive.

Assays:
[1] = biological target: Guanine nucleotide-binding protein G(i) subunit alpha-1 (Homo sapiens) (UniProt P63096); assay: qHTS Assay for Inhibitors of RGS12 GoLoco Motif Activity (Green Fluorophore) (AID 879);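 note: 0% = labeled peptide with Gαi1 and full inhibition = labeled peptide alone without protein; negative values mean loss of peptide binding seen as reduced polarization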
Chain of Guanine nucleotide-binding protein G(i) subunit alpha-1 (Homo sapiens) (P63096 whole entry, looked up): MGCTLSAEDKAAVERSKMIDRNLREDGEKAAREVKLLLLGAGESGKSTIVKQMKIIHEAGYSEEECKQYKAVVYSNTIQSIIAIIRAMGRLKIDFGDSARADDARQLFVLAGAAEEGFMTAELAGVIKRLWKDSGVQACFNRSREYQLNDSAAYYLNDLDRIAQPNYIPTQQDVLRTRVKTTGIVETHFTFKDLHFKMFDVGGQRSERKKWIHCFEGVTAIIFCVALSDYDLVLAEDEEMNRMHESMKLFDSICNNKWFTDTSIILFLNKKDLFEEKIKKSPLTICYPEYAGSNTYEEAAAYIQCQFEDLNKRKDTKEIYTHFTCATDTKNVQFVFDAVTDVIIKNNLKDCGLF
Outline: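 A drop in FITC polarization marked displacement of the FITC-tagged RGS12 GoLoco peptide (10 nM) from Gαi1 (50 nM). Compounds were incubated 10 min at room temperature in Tris pH 7.5 buffer containing 150 mM NaCl, 0.1 mM GDP and 0.05% NP40; unlabeled peptide titration served as control.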

[2] = biological target: Cytochrome P450 3A4 (Homo sapiens) (UniProt P08684); assay: qHTS Assay for Inhibitors and Substrates of Cytochrome P450 3A4 (AID 884); note: nearly all actives have a fitted effect of over 50% in size; note: potency is the fitted concentration of half-maximal effect
Chain of Cytochrome P450 3A4 (Homo sapiens) (P08684 whole entry, looked up): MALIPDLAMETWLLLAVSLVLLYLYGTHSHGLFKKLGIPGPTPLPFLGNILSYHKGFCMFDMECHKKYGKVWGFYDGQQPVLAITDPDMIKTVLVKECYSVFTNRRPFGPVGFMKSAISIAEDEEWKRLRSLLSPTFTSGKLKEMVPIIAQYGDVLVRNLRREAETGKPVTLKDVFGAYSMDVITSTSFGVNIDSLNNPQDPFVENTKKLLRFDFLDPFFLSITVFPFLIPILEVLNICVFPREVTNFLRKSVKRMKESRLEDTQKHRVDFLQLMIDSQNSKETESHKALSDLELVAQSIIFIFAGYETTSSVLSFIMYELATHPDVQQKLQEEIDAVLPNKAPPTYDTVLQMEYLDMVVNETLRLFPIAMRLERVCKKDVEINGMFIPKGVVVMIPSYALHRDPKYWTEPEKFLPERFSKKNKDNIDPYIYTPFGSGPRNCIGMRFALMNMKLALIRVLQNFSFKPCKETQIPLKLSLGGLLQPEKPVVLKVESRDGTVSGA
Outline: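 Luminescent readout of luciferin produced by CYP3A4 (20 nM) dealkylation of Luciferin-PPXE, 25 uM (its KM). NADPH-driven reaction ran 60 min at RT after 10 min compound preincubation; data scaled to 57 uM ketoconazole as 100% inhibition.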

[3] = biological target: Cytochrome P450 3A4 (Homo sapiens) (UniProt P08684); assay: qHTS Assay for Activators of Cytochrome P450 3A4 (AID 885); note: nearly all actives have a fitted effect of over 65% in size
Outline: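 Human CYP3A4 dealkylates Luciferin-PPXE to luciferin, which luciferase detection converts to light. Substrate was at its KM (25uM), buffer 200mM KPO4, reaction 60 min at RT.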

[4] = biological target: Cytochrome P450 2D6 (Homo sapiens) (UniProt P10635); assay: qHTS Assay for Inhibitors and Substrates of Cytochrome P450 2D6 (AID 891); note: nearly all actives have a fitted effect of over 60% in size; note: potency is the fitted concentration of half-maximal effect
Chain of Cytochrome P450 2D6 (Homo sapiens) (P10635 whole entry, looked up): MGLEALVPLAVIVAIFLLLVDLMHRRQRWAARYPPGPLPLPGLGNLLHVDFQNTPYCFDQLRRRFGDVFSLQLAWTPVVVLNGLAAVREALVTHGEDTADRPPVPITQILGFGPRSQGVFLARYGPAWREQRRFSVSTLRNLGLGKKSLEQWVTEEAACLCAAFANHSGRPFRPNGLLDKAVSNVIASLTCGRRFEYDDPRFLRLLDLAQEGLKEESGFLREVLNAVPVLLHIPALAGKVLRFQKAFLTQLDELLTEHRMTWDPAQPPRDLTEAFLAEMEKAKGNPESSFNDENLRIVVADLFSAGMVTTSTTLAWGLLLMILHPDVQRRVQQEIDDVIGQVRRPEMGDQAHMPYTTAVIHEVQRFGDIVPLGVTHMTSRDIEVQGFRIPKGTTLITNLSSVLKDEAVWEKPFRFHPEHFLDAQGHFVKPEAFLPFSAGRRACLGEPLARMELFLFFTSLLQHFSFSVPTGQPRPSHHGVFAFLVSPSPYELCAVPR
Outline: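 Luminescent read-out of luciferin formed by 5 nM human CYP2D6 demethylating 30 uM Luciferin-ME EGE (Km level) over 60 min at room temperature after NADPH regeneration addition. Data normalized to full inhibition by 1.43 uM quinidine.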

[5] = qHTS Assay for Identification of Small Molecule Antagonists for Thrombopoietin (TPO) Signaling Pathway (AID 918); details: TPO-dependent cell signaling reporter, antagonist mode; note: potency is the fitted concentration of half-maximal effect; nearly all actives have a fitted effect of over 60% in size
Outline: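 Inhibitors of TPO signaling are sought by stimulating IL-3-starved murine Ba/F3 cells (human TPO receptor, Glycoprotein IIb-driven luciferase) with TPO at its EC50 of 26 pM alongside compound. After 24 hrs at 37 C, reporter luminescence is measured.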

[6] = biological target: Muscarinic acetylcholine receptor M1 (Rattus norvegicus) (UniProt P08482); assay: qHTS Assay for Antagonists of Acetylcholine Muscarinic M1 Receptor: Kinetic Measurement of Intracellular Calcium Response (AID 943);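 note: Fluo-4 calcium signal as peak divided by basal fluorescence over 4 min; nearly all actives have a fitted effect of over 75% in size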
Chain of Muscarinic acetylcholine receptor M1 (Rattus norvegicus) (P08482 whole entry, looked up): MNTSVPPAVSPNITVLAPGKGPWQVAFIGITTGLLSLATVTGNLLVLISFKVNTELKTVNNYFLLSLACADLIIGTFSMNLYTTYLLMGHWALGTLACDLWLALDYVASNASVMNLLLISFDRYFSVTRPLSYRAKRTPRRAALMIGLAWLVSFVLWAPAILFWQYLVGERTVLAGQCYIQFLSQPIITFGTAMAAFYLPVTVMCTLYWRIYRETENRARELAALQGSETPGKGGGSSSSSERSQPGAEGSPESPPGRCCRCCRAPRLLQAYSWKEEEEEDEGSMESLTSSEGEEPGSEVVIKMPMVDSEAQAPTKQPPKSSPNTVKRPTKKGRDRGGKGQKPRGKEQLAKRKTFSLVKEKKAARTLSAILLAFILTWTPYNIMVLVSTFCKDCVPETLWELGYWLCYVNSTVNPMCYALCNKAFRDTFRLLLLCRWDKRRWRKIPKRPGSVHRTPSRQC
Outline: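 Antagonism is measured as inhibition of the carbachol-evoked calcium rise in CHO cells transfected with rat M1. Cells are dye-loaded, exposed to compound for 10 min, then stimulated with 100 nM carbachol (EC80).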

[7] = biological target: Muscarinic acetylcholine receptor M1 (Rattus norvegicus) (UniProt P08482); assay: qHTS Assay for Antagonists of Acetylcholine Muscarinic M1 Receptor: Measurement of IP-One Response (AID 944); note: nearly all actives have a fitted effect of over 75% in size; note: potency is the fitted concentration of half-maximal effect
Outline: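 Antagonist mode with rat M1 receptor transfected into CHO cells. Compound is added first for 10 min, carbachol at its EC80 follows for 30 min, and lysis reagents then allow TR-FRET detection of accumulated IP1.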

[8] = biological target: Pyruvate kinase (Leishmania mexicana) (UniProt Q27686); assay: qHTS Validation Assay for Inhibitors of Leishmania Mexicana Pyruvate Kinase (AID 945);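 note: 0% = DMSO only neutral control wells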
Chain of Pyruvate kinase (Leishmania mexicana) (Q27686 2-499 E452W): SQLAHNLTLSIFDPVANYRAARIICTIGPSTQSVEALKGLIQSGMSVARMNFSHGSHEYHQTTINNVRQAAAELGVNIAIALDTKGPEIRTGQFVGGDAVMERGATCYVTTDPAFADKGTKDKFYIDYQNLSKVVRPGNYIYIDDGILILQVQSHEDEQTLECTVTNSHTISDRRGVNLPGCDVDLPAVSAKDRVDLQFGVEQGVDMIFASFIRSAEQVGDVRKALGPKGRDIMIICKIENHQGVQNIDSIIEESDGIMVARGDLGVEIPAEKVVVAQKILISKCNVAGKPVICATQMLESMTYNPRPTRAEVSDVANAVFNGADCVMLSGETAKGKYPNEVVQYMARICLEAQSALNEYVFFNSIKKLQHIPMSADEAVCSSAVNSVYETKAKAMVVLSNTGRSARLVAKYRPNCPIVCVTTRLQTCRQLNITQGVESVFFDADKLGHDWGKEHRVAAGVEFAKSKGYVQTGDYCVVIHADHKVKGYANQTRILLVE
Outline: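 Compounds are tested as eight-point concentration series. Reactions contain 0.2 nM LmPYK E451W, 0.5 mM PEP, 0.1 mM ADP, 7 mM MgCl2 and 50 mM KCl at pH 7.2, run 1 h at room temperature, then read by PKLight luminescence.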

[9] = Cellular Toxicity (caspase-3) H-4-II-E (AID 663);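 note: cells exposed to compound for 16 hr before readout; 0% = DMSO basal and 100% = 100 µM tamoxifen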
Outline: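 H-4-II-E rat hepatoma, 1500 cells/well, 5 hr settle at 37 °C; compound 16 hr, 37 °C, complete medium; Caspase-Glo 3/7, 20 min RT; luminescence. DMSO = 0%, 100 uM tamoxifen = 100%; Hill-equation AC50.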

[10] = Cellular Toxicity (caspase-3) Hek293 (AID 664);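 note: cells exposed to compound for 16 h at 37 °C before readout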
Outline: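 qHTS, HEK293 (human embryonic kidney), 16 h cpd exposure in complete medium. Caspase-3/7 activation = luminescence increase; normalized to DMSO/100 uM tamoxifen; Hill-fit AC50.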

[11] = Cellular Toxicity (caspase-3) N2a (AID 665);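 note: compound exposure lasted 16 h at 37 °C before readout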
Outline: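 Caspase-3/7 activation, measured as increased luminescence from aminoluciferin release, is quantified in mouse N2a cells exposed to compounds for 16 h. Values are normalized to DMSO and 10 uM staurosporine, with AC50 derived by Hill modelling.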

[12] = Cellular Toxicity (caspase-3) NIH 3T3 (AID 666);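 note: caspase signal read after 16 h compound exposure; 0% = DMSO basal and 100% = 100 µM tamoxifen stimulation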
Outline: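 Cells were plated at 1000 per well and incubated 5 hr at 37°C, then compound was added for 16 hr. Caspase-Glo 3/7 reagent followed for 20 min at room temperature before luminescence was read.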

[13] = Cellular Toxicity (caspase-3) Renal Proximal Tubule (AID 667); details: renal proximal tubule cells; at 91.7 µM (top of the series) unless noted;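 note: cells exposed to compound for 16 hours at 37 °C before detection; 0% = DMSO basal and 100% = 10 µM staurosporine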
Outline: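 In qHTS format, rat primary proximal tubule cells seeded at 1000 per well are exposed to compounds for 16 hours at 37 °C. An increase in Caspase-Glo 3/7 luminescence indicates caspase activation.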

[14] = MultiTox-Fluor Cytotoxicity Assay - LYMP1-001 - Dead Cells (AID 946); note: potency is the fitted concentration of half-maximal effect
Outline: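 LYMP1-001 lymphoblastoid cells (2500/well) treated 16 h at 37 C. Dead-cell protease cleavage of bis-AAF-R110 read at Ex/Em 485/520. Normalized to DMSO and 15 uM tetraoctylammonium bromide; AC50 from Hill fits.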

[15] = Confirmation and Secondary Assay for Modulators of Hemoglobin Beta Chain Splicing at IVS2 654 locus (AID 910);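 note: HeLa cells stably carrying EGFP split by mutant beta-globin IVS2-654 intron; % of control where 0% means no effect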
Outline: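 HeLa cells stably expressing EGFP interrupted by β-globin IVS2-654 intron, seeded overnight in Opti-MEM/2% FCS, then treated 2 days at 37 °C. Restored splicing read as total peak GFP intensity per well by laser scanning cytometry (488 nm excitation, 500–520 nm emission); 500 nM antisense PNA as control.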

[16] = Confirmation and Secondary Assay for Modulators of Hemoglobin Beta Chain Splicing at IVS2 705 locus (AID 930);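 note: HeLa cells stably expressing the EGFP-705 splicing reporter; GFP fluorescence per well restored by corrected splicing of the IVS2-705 intron in EGFP; % of control where 0% means no effect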
Outline: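 Fluorescence gain (488 nm laser, 500-520 nm PMT) reflects restored correct splicing of a mutant IVS2-705 intron inside EGFP in stably transfected HeLa cells after 2-day compound treatment.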

[17] = biological target: Cytochrome P450 2C9 (Homo sapiens) (UniProt P11712); assay: qHTS Assay for Inhibitors and Substrates of Cytochrome P450 2C9 (AID 883); note: % is set by controls: 0 for no effect and ±100 for the full control effect; nearly all actives have a fitted effect of over 60% in size
Chain of Cytochrome P450 2C9 (Homo sapiens) (P11712 whole entry, looked up): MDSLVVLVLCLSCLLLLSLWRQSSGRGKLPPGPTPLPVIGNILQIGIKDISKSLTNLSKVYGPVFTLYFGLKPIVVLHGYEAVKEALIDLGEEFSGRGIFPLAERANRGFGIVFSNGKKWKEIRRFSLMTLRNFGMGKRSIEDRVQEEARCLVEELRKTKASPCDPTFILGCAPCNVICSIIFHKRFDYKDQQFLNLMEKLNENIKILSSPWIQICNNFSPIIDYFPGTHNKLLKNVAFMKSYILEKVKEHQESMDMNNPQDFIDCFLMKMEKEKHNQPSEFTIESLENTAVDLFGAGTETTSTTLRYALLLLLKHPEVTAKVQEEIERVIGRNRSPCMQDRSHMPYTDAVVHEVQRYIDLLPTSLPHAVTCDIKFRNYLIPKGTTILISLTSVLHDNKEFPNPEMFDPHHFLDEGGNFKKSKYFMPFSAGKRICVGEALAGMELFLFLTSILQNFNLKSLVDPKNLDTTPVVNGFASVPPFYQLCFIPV
Outline: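 10nM CYP2C9 + 100uM Luciferin-H (=KM), 25mM KPO4; cpd 10 min 37C; NADPH regen, 60 min 37C; stop/detect with P450 Glo-Buffer 20 min; luminescence. Norm. to 57uM sulphaphenazole as full inhibition.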

[18] = qHTS Assay for Identification of Small Molecule Antagonists for NFkB Signaling Pathway (AID 895; active = well fitted inhibition curve with a large enough effect in the signal ratio, with a control signal flat, not every such curve was filed as active; the % refers to the signal ratio; note: % is set by controls: 0 for no effect and ±100 for the full control effect)
Outline: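 ME-180 NFkB-bla cells (beta-lactamase under NFkB response element), plated overnight, treated with compound then 10 pM TNF alpha (about EC50) for 5 hrs at 37 C. LiveBLAzer FRET read at 460/530 nm emission, 405 nm excitation.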

[19] = qHTS Assay for Identification of Small Molecule Agonists for Thrombopoietin (TPO) Signaling Pathway (AID 917); note: % is set by controls: 0 for no effect and ±100 for the full control effect
Outline: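 Quantitative HTS for pathway activators: compounds were pin-transferred onto IL-3-starved Ba/F3 cells expressing human TPO receptor, TPO was added at its EC50 (26 pM final), and after 24 hrs at 37 C reporter luciferase was measured.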

Cc1c2ccncc2c(C)c2c1[nH]c1ccccc12
active: Potency [2] 158 nM and 398 nM | Potency [4] 31.6 µM and 6.31 µM | Potency [5] 10 µM | Potency [7] 25.1 µM
inactive: Potency [1] | outcome [3] | Potency [6] | Potency [8]

O=C1C2CC=CCC2C(=O)N1SC(Cl)(Cl)Cl (stereo not drawn)
inactive: outcome [9] | outcome [10] | outcome [11] | Potency [12] | caspase-3 activation [13] -14.4% and -19.5% | outcome [3]
active: Potency [14] 10 µM

COc1ccc2c(c1OC)C(=O)OC2C1c2cc3c(cc2CCN1C)OCO3 (stereo not drawn)
inactive: outcome [9] | outcome [10] | outcome [11] | Potency [12] | caspase-3 activation [13] -5.84% | outcome [3] | outcome [15] | outcome [16] | Potency [14]

C[C@H]1CC[C@@H]2[C@@H](C)[C@H]3[C@H](C[C@H]4[C@@H]5CC=C6CC(O[C@@H]7O[C@H](CO)[C@H](O)[C@H](O[C@@H]8O[C@H](CO)[C@@H](O)[C@H](O)[C@H]8O)[C@H]7O[C@H]7O[C@@H](C)[C@H](O)[C@@H](O)[C@H]7O)CC[C@]6(C)[C@H]5CC[C@]34C)N2C1 (stereo partly drawn)
inactive: outcome [9] | outcome [10] | outcome [11] | Potency [12] | caspase-3 activation [13] 5.75% | Potency [2]

O=[N+]([O-])c1ccccc1
inactive: outcome [9] | outcome [10] | outcome [11] | Potency [12] | caspase-3 activation [13] 0.615% | Potency [2] | Potency [14]

O=[N+]([O-])c1ccc(F)c([N+](=O)[O-])c1
inactive: outcome [9] | outcome [10] | outcome [11] | Potency [12] | caspase-3 activation [13] -20.3% | Potency [2] | Potency [14]

CCCCCCCCOC(=O)c1ccccc1C(=O)OCCCCCCCC
inactive: outcome [9] | outcome [10] | outcome [11] | Potency [12] | caspase-3 activation [13] -2.49% | Potency [2] | Potency [14]

C[C@H]1CCC[C@H](O)CCCCCc2cc(O)cc(O)c2C(=O)O1
active: Potency [2] 3.98 µM
inactive: outcome [9] | outcome [10] | outcome [11] | Potency [12] | caspase-3 activation [13] -5.62% | outcome [3] | Potency [14]

CCCCCl
inactive: outcome [9] | outcome [10] | outcome [11] | Potency [12] | caspase-3 activation [13] 1.64% [at 91.7 µM, primary cells freshly taken from rat, solvent-only wells 0%, staurosporine 100%] | Potency [2] | Potency [14]

O=C(O)C(Cl)(Cl)Cl
inactive: outcome [9] | outcome [10] | outcome [11] | Potency [12] | caspase-3 activation [13] -2.66% and 2.21% | Potency [2] | Potency [14]

[O]=[Cd]
inactive: outcome [9] | outcome [10] | outcome [11] | Potency [12] | caspase-3 activation [13] 7.8% [at 91.7 µM, primary cells freshly taken from rat, solvent-only wells 0%, staurosporine 100%] | Potency [2] | Potency [14]

O=CC=O
inactive: outcome [9] | outcome [10] | outcome [11] | Potency [12] | caspase-3 activation [13] -5.02% [at 91.7 µM, primary cells freshly taken from rat, solvent-only wells 0%, staurosporine 100%] | Potency [2] | Potency [14]

ClCC1CO1 (stereo not drawn)
inactive: outcome [9] | outcome [10] | outcome [11] | Potency [12] | caspase-3 activation [13] 0.815% [at 91.7 µM, primary cells freshly taken from rat, solvent-only wells 0%, staurosporine 100%] | Potency [2] | Potency [14]

Oc1cc(Cl)c(Cl)cc1Cl
inactive: outcome [9] | outcome [10] | outcome [11] | Potency [12] | caspase-3 activation [13] 4.35% | Potency [2] | Potency [14]

O=C/C=C/c1ccccc1
inactive: outcome [9] | outcome [10] | outcome [11] | Potency [12] | caspase-3 activation [13] 0.729% and 4.55% | Potency [2] | Potency [14]

[Cl-].[Cl-].[Hg+2]
inactive: outcome [9] | outcome [10] | outcome [11] | Potency [12] | caspase-3 activation [13] -16% | outcome [15] | outcome [16]

ClC(Cl)(Cl)Cl
inactive: outcome [9] | outcome [10] | outcome [11] | Potency [12] | caspase-3 activation [13] 5.92% and -10.1% | Potency [2] | Potency [14]

O=C1C=CC(=O)C=C1
inactive: outcome [9] | outcome [10] | outcome [11] | Potency [12] | caspase-3 activation [13] 4.64% | Potency [17] | Potency [2] | Potency [4] | Potency [18] | Potency [19] | Potency [6] | Potency [7] | Potency [8] | Potency [14]

Clc1ccccc1Cl
inactive: outcome [9] | outcome [10] | outcome [11] | Potency [12] | caspase-3 activation [13] 5.14% [at 91.7 µM, primary cells freshly taken from rat, solvent-only wells 0%, staurosporine 100%] | Potency [2] | Potency [14]
